# Bioassay records: PubChem BioAssay, Sanford-Burnham Center for Chemical Genomics
# Shown are actives, neighbours in structure and some others; about 31% of the full set was active somewhere.
# CYP2C19 inhib: blockers of cytochrome P450 2C19 activity – biochemical, luminescence, ADME assay, primary screen | P33261 | CYP2C19 Supersomes, luciferin-H EGE luminescence, 30 min | inhibition, % at 5 µM | actives 21% (n = 96,000) | AID 778, 2007;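 active = CYP2C19 inhibition above a set limit at 5 µM in the primary screen, cut at about 50% in these data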;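 note: plate controls were negative control wells for no effect and 2.5 mM tranylcypromine positive control for full effect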
# CYP2C9 inh: blockers of cytochrome P450 2C9 activity – biochemical, luminescence, ADME assay, primary screen; actives 20% (n = 96,000); P11712; CYP2C9 Supersomes, luciferin-H conversion; inhibition, % at 5 µM; AID 777, 2007;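 active = blocking of liver enzyme CYP2C9 beyond about 50% at 5 µM, limit read from the data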
# Target sequence (P11712 whole entry, looked up): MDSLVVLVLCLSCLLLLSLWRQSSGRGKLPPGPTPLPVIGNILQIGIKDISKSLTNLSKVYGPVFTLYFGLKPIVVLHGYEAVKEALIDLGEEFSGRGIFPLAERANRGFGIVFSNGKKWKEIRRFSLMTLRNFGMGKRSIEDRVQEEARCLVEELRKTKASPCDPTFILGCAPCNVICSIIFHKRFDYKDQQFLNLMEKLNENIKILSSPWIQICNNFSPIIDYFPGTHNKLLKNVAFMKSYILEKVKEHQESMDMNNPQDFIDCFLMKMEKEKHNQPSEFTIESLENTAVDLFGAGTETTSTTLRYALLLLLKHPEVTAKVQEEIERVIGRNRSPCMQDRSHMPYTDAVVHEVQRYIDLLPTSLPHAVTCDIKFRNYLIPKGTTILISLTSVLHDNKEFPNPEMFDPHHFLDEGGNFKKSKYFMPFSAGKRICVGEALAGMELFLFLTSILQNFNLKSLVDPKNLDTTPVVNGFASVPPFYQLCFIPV
# CYP2C9 activ: human CYP2C9 activators, primary screen, biochemical, luminescence; activation factor at 5 µM; actives 1.4% (n = 96,000); Cytochrome P450 2C9 (Homo sapiens), P11712; recombinant CYP2C9, luciferin-H conversion; stronger effect = higher value; factor 1 = untreated enzyme, 0 = blocked;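 active = activation factor of 2 or more for CYP2C9 at a 5 µM dose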;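 note: 0 = sulfaphenazole-blocked wells and 1 = vehicle-only wells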
# CYP2C19 act: human CYP2C19 activators, primary screen, biochemical, luminescence. recombinant CYP2C19, luciferin-H EGE luminescence; stronger effect = higher value; 0 = fully inhibited enzyme, 1 = untreated enzyme. activation factor at 5 µM. 96,000 tested, under 10 active. AID 1025, 2008;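 active = activation factor of at least 2 at 5 µM in the primary screen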;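 note: 0 = wells with 2.5 mM tranylcypromine and 1 = vehicle-only wells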
# PLAP act: PLAP enzyme activators, biochemical, luminescence, HTS; Alkaline phosphatase, placental type (Homo sapiens), P05187; purified PLAP enzyme, luminescent substrate read-out; stronger effect = higher value; activation fold at 20 µM; actives 1.2% (n = 96,000); in the data active = activation fold above about 2
# Active calls of the source: *.
SMILES,CYP2C19 inhib,CYP2C9 inh,CYP2C9 activ,CYP2C19 act,PLAP act
CC1(C(=O)O)CCC(C(=O)N2CCOCC2)C1(C)C (stereo not given),4,-8,1.1,1,1.1
CN(C)S(=O)(=O)N1CCC(c2ccc(F)cc2)C(COc2ccc3c(c2)OCO3)C1 (stereo not given),79*,95*,0.1,0.2,1.6
COCCn1c(COc2ccc(OC)cc2)nc2ccccc21,92*,35,0.7,0.1,1
CCOC(=O)c1ccc(CSc2nnc(-c3ccncc3)n2N)cc1,68*,38,0.6,0.3,1
O=S(=O)(c1ccc(F)cc1)N1CCN(c2ncnc3c2cnn3-c2ccccc2)CC1,4,3,1,1,0.8
COCCn1nnnc1C(c1ccc2ncccc2c1)N1CCc2ccccc21 (stereo not given),94*,80*,0.2,0.1,1.5
CC(C)c1[nH]c(=O)c(C#N)c2c1CSC(C)(C)C2,71*,3,1,0.3,1.2
CCCn1nnc(NC(=O)c2ccc(Br)cc2)n1,56*,15,0.9,0.4,1
Cc1ccccc1C(=O)Nc1nnc(-c2ccc(F)cc2)o1,-3,13,0.9,1,1
O=C(Nc1cccc(-c2nnn(CC(=O)N3CCc4ccccc4C3)n2)c1)C1CCC1,84*,47,0.5,0.2,2.3*
N#Cc1ccsc1NC(=O)CN1CCCCCC1,50*,21,0.8,0.5,1.1
COc1cc(C2NC(=O)NC(C)=C2C(=O)OCC2CCCO2)ccc1O (stereo not given),9,-5,1,0.9,0.9
COc1cccc(N=C2SC(C(=O)Nc3ccc(F)cc3)CC(=O)N2C)c1 (stereo not given),83*,99*,0,0.2,1
COc1cccc(C2CC(c3ccccc3Cl)n3ncnc3N2)c1 (stereo not given),97*,52*,0.5,0,1.3
COc1cccc(OC)c1OCCOc1ccccc1OC(C)C,82*,-89,1.9,0.2,1
Cc1ccc(S(=O)(=O)N(CCO)c2cc3c(s2)CCCC3)cc1,99*,9,0.9,0,1
CCOC(=O)c1c(C)n(C)c2ccc(OC(C)C(=O)OC)cc12 (stereo not given),51*,64*,0.4,0.5,0.9
CCCS/C(N)=N/N=C/c1ccccc1O,79*,59*,0.4,0.2,1.4
CCC(C)Nc1nc(CN2CCOCC2)nc2sc3c(c12)CCC3 (stereo not given),9,31,0.7,0.9,1.4
CC(C)[C@H](NC(=O)c1ccccc1)C(=O)OCC(=O)c1ccc2c(c1)NC(=O)CO2,52*,40,0.6,0.5,1.4
COc1ccc(Cc2nnc(SCC(=O)N3CCc4ccccc4C3)o2)cc1,12,17,0.8,0.9,1
Cc1cc(C)cc(NC(=O)CCc2nc3ccccc3[nH]2)c1,1,-29,1.3,1,1
COc1cc2c(cc1OC)CN(C(=O)c1ccc(OC)c(S(=O)(=O)N3CCOCC3)c1)CC2,7,21,0.8,0.9,1.7
Cn1c(SCC(=O)NCC2CCCO2)nnc1-c1ccc(S(=O)(=O)N2CCCC2)cc1 (stereo not given),-13,-9,1.1,1.1,1.1
Cc1cccc(C(=O)NC2CCN(C(=O)N3CCOCC3)CC2)c1,-10,-12,1.1,1.1,1
SMILES,CYP2C19 inhib,CYP2C9 inh,CYP2C9 activ,CYP2C19 act,PLAP act
Cc1ccc(C(=O)O)cc1S(=O)(=O)N1CCOCC1,4,-16,1.2,1,1.2
COC(=O)c1sccc1NC(=S)N1CCCCC1,32,-21,1.2,0.7,1.1
COC(=O)CN(C)C1CC(=O)N(c2ccc(Cl)cc2)C1=O (stereo not given),17,-23,1.2,0.8,1.4
CC(=O)Nc1sc(C)c(C)c1C(=O)OC1CCOC1=O (stereo not given),55*,77*,0.2,0.4,1.2
Cc1cccc2c(C(=O)O)c3c(nc12)CCCCC3,9,2,1,0.9,1
O=C(CC1Oc2ccccc2NC1=O)NCCCN1CCCC1=O (stereo not given),-19,-35,1.4,1.2,1
CCOC(=O)C1=NN(c2ccccc2)C(=O)/C1=C\c1ccc(N(C)C)cc1,3,19,0.8,1,1
CSc1nc(C)c(CCOCc2ccccc2)c(=O)[nH]1,69*,49,0.5,0.3,1.1
COc1ccc(OCCSc2nnc3sc4ccccc4n23)cc1,47,0,1,0.5,1.2
CCn1c(SCC(=O)Nc2ccccc2C(=O)OC)nnc1-c1cccc(C)c1,99*,68*,0.3,0,1.7
CCOc1ccc(C(=O)N2CCN(Cc3ccccc3)CC2)cc1,12,4,1,0.9,1.2
O=C(CN(Cc1ccc(F)cc1)S(=O)(=O)c1ccccc1)N1CCCCC1,65*,45,0.5,0.3,1.8
CCCOc1ccc(N2C(=O)CC(N3CCN(c4ccccc4OC)CC3)C2=O)cc1 (stereo not given),1,-13,1.1,1,1.5
Cn1cccc1Cc1nnc(SCC(=O)Nc2ccc3c(c2)OCCO3)n1-c1ccc(F)cc1,18,30,0.7,0.8,1.4
N#C/C(=C\c1ccc(N2CCOCC2)o1)c1ccccc1,14,25,0.7,0.9,1.2
N#C/C(=C/Nc1ccccc1)c1ccsc1,9,-8,1.1,0.9,1.2
CC(=O)Oc1ccc2ccccc2c1C(NC(=O)Cc1ccccc1)c1ccc(Cl)cc1 (stereo not given),48,63*,0.4,0.5,1.1
COc1cccc(OC)c1C(=O)OCC(=O)Nc1ccc(OC(F)(F)F)cc1,75*,99*,0,0.2,1.8
CCOc1ccc(NC2=NC(C(=O)NCc3ccccc3)CC(=O)N2)cc1 (stereo not given),62*,25,0.7,0.4,1
COC(=O)c1cccc(NC(=O)COC(=O)CSc2nc(C)cc(C)n2)c1,26,28,0.7,0.7,1
O=C(C1CCN(C2CC(=O)N(c3ccc(Cl)cc3)C2=O)CC1)N1CCOCC1 (stereo not given),-8,-23,1.2,1.1,1.2
O=C(CSc1nnc(C2CC2)n1Cc1ccccc1)c1cc2ccccc2o1,93*,88*,0.1,0.1,1.4
CCn1c(CNc2ccccc2Cl)nnc1SCC(=O)NCc1ccccc1,9,20,0.8,0.9,0.9
CCOC(=O)C1C(=O)CC(C)(O)C(C(=O)OCC)C1/C=C/c1ccccc1 (stereo not given),14,8,0.9,0.9,1.1
CN(C(=O)c1ccc2c(c1)OCO2)C1(C(=O)NC2CCCC2)CCCCC1,9,33,0.7,0.9,1.1
CC(C)=C1SC(N2CCN(Cc3ccccc3)CC2)=NC1=O,57*,-20,1.2,0.4,1.6
Cc1ccc(C2OCC3(CO)COC(c4ccc(C)cc4)N23)cc1 (stereo not given),72*,41,0.6,0.3,1.3
O=C(CSc1cn(Cc2ccccc2)c2ccccc12)N1CCOCC1,88*,21,0.8,0.1,1.2
Cn1c(C(=O)N2CCN(C(=O)c3ccco3)CC2)cc2c(=O)n(C)c3ccccc3c21,53*,18,0.8,0.5,1.5
